Pf Dd2 inh: qHTS Primary assay for Inhibitors of Plasmodium falciparum Dd2 growth in vitro; 120,000 tested, 4.3% active; Potency, µM (doses to about 28.9 µM), for the others: top-dose activity, negative = inhibition, usual class: inhibitors; P. falciparum Dd2 growth, SYBR Green, 72 h; active = well fitted inhibition curve with a large enough effect;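 note: plate controls were DMSO vehicle for no effect and reference drug for full effect; nearly all actives have a fitted effect of over 65% in size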
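Infected erythrocytes (Dd2, 0.3% parasitemia, 2.5% hematocrit final) are added to compound in RPMI-1640/Albumax II medium, grown 72 h at 37C in low oxygen, then lysed with saponin/Triton-X containing SYBR Green and read by fluorescence.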
Numbers without * were called inactive; i = inactive; [ ] = another dose, or the depositor's remark. Shown is part of a subset that was picked to be rich in hits. Potency is the fitted concentration of half-maximal effect.

SMILES	Pf Dd2 inh
O=C(Cn1nc2c(cc1=O)CCCCC2)NCCn1cnc2ccccc2c1=O	-5%
CCc1nnc2n1N(C(C)=O)C(c1ccc(C(C)(C)C)cc1)=C(C(C)=O)S2	3.2µM*
O=C1N2CCCC2CN1C1CCN(Cc2cccc(F)c2)CC1 (centres undefined)	7%[44.1 µM]
CCc1c(C(=O)N2CCCC3(CCNC3)C2)[nH]c2ccccc12 (centres undefined)	-5%
CCOC(=O)C1CCN(C(=O)c2cc3sc(C)cc3n2C)CC1	-4%
Cc1nn(-c2ccccc2[N+](=O)[O-])c(C)c1[C@@H]1C=C[C@@H](NCc2ccco2)C1	11µM*
CS(=O)(=O)NC[C@H]1Cn2c(-c3ccc4c(c3)OCCO4)cnc2CO1	i
Cn1cc(C(=O)N2CCN(c3ccccc3)CC2)c(=O)c2cc(S(=O)(=O)N3CCCC3)ccc21	1.6µM*
Cc1ccc(C)c(NC(=O)CCc2nc(-c3ccc(C(C)(C)C)cc3)no2)c1	0%
Cn1cnc(S(=O)(=O)N2CCC(N3C(=O)C4(CCCCC4)C3c3ccncc3)CC2)c1 (centres undefined)	-16%
CCN(CC)C(=O)c1sc2c(c1C)c(=O)n(-c1ccccc1)c(=O)n2Cc1c(C)cc(C)cc1C	10µM*
Cc1ccc(CNC(=O)c2ccc3c(c2)CN(Cc2ccc(N(C)C)cc2)CCO3)cc1	-28%
O=C(NCc1ccnc2[nH]ccc12)c1ccc2c(c1)OCO2	3%[44.1 µM]
C#CCN[C@H]1C[C@@H]2c3[nH]c4ccccc4c3C[C@@H](C(=O)OC)N2[C@H](c2ccc(F)cc2)C1	13µM*
O=C(CC1N=C2c3ccccc3N=C(SCc3ccccc3F)N2C1=O)NCc1cccs1 (centres undefined)	i
CCOc1ccc(-n2c(SCC(=O)Nc3ccc4c(c3)OCCO4)nc3c([nH]c4ccccc43)c2=O)cc1	i
COc1ccc2c(c1)c(CN1CCc3nc(N4CCN(C)CC4)[nH]c(=O)c3CC1)cn2C	0%[5.79 µM]
O=C(O)C1CCc2nnc(C3CCN(C(=O)Cc4ccccc4)CC3)n21 (centres undefined)	24%
CC(CCc1ccccc1)NC(=O)Cn1ncc2c3ccccc3n(Cc3cccc(Cl)c3)c2c1=O (centres undefined)	-5%
Cc1ccc(-n2nc(C(=O)N3CCN(c4ccccc4F)CC3)c3c4ccccc4n(C)c3c2=O)cc1	29%
Cc1nc(CN2CCN(CC3(O)CNCCOC3)CC2)cs1 (centres undefined)	-3%
CC[C@H]1CN(C(=O)C2CC2)CC[C@H]1CC(=O)O	21%[44.1 µM]
Cc1ccc(C(=O)N2C[C@@H](F)C[C@H]2C(=O)N2CCCCC2)c(C)c1	16%
CC(C)CN1C(=O)c2cccn2CC1CNC(=O)Cc1cccc(F)c1 (centres undefined)	-15%
CCNc1ncnc2sc3c(c12)CCN(Cc1ccncc1)C3	13µM*
SMILES	Pf Dd2 inh
COc1cccc(CN2CC[C@H](c3nnc(-c4ccco4)o3)C2)c1	i
COc1ccccc1CNC(=O)C1CCN(c2cn[nH]c(=O)c2)C1 (centres undefined)	1%
Cc1cccc(N2CCN(c3nc4ccccc4c4nc(-c5ccccc5)nn34)CC2)c1C	23%
COc1ccccc1NC(=O)N1CC[C@@H](CC(=O)O)[C@@H](CC2=NCCc3cc(F)ccc32)C1	0%
COc1ccc(CC(=O)NC2CCN(c3cc(-c4ccc(F)cc4)[nH]n3)C2)cc1 (centres undefined)	-10%
CS(=O)(=O)N1CCOc2ccc(CCC(=O)NC3CCS(=O)(=O)C3)cc2C1 (centres undefined)	19%
COC(=O)[C@@H]1Cc2ncn(Cc3ccc(OC)cc3)c2CN1C(=O)c1ccc(C#N)cc1	i
Cc1ccc(-n2ncc(C(=O)N3CCN(c4ccccc4F)CC3)c2C2CCN(C(=O)OC(C)(C)C)CC2)cc1C	3%
CN(C)C[C@H]1C[C@@H](CO)CN(C(=O)c2cc(-c3ccccc3F)n[nH]2)C1	12%
CN(Cc1cccnc1)C1CCCc2ccccc21 (centres undefined)	5µM*
CCOC(=O)N1CCc2c(sc3c2c(=O)n(CCc2ccccc2)c(=O)n3CC(=O)Nc2ccccc2C)C1	0%
CCOc1ccc(CN2CCc3nc(N4CCN(c5ncccn5)CC4)ncc3C2)cc1OC	7.9µM*
CN(CC1CCCCC1)C1CCc2ccccc21 (centres undefined)	-21%[44.1 µM]
O=c1oc2c(CN3CCCC3)c(O)ccc2cc1-c1ccccc1	11µM*
CN(Cc1ccc(C(F)(F)F)cc1)C1CCc2ccccc21 (centres undefined)	-8%[44.1 µM]
COc1ccc(-c2cc(C(F)(F)F)nc(SCC(=O)N3CCCCC3C)n2)cc1OC (centres undefined)	92%
Cc1ccc(Cl)cc1NC(=O)c1oc2ccc(S(=O)(=O)N3CCCCCC3)cc2c1C	5%
O=S(=O)(c1ccccc1)c1nnn2c1nc(NCc1ccncc1)c1ccccc12	-5%
C=CCOc1cccc(C(=O)N2CCC(Cc3ccc(OC)cc3)(C(=O)OCC)CC2)c1	i
Cc1ccccc1-c1cc(C(=O)NCCc2cnc[nH]2)c2c(c1)N(C)CCO2	i
O=C1CC[C@]2(C(=O)N3CCCCC3)CCCC[C@H]2N1CCc1ccccc1	-16%
